Test systems include T-47D breast; BT-549 breast; MDA-MB-435 melanoma; SW-620 colon; MCF7 breast; HCT-116 colon; HCC-2998 colon; KM12 colon.
Holding throughout (assay): NCI-60 one-dose screen, 48 h (100 = growth as untreated, 0 = no growth, -100 = all killed)
Settings in all cases: 10 µM unless noted

This is part of a sample that, as a whole, favours compounds with a hit. Of some 83,000 tested, about 20% had one in any assay.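 Growth was measured after 48 h exposure to one concentration of compound in 96-well plates. Values under 10 count as active.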 Values without a mark were called inactive. The source made the active and inactive calls.

For four compounds, growth results are on record in PubChem BioAssay (NCI).

Turning to `COc1ccc(C2=C(CN)C(O)NC(=NCC(=O)c3ccc4ccccc4c3)N2)cc1` (configuration not stated), the growth was 101% in the assay on T-47D breast; 99% with BT-549 breast; 103% in the assay with MDA-MB-435 melanoma; 112% in the assay with SW-620 colon; 96.2% with MCF7 breast; 92.7% in the assay on HCT-116 colon. For the same compound, the figures for the growth in the assay on HCC-2998 colon and in the assay on KM12 colon were 107% and 97.2%, respectively.
With `Cc1ccc(Nc2nc(-c3cc(O)c(C)c(C)c3O)cs2)cc1`, the growth with T-47D breast is 35.5%; with BT-549 breast, 98.1%; in the assay with MDA-MB-435 melanoma, 66.4%; in the assay on SW-620 colon it was 111%; in the assay with MCF7 breast, 71.9%; in the assay on HCT-116 colon, 105%. Besides, the growth in the assay on HCC-2998 colon is 112%; in the assay with KM12 colon it was 60.9%.
As to `CNC(=O)c1cc(Oc2ccc3nc(NC(=O)Nc4ccc(C(F)(F)F)cc4)sc3c2)ccn1`, the growth was 44.8% in the assay with T-47D breast; 62.3% in the assay with BT-549 breast; 40.9% with MDA-MB-435 melanoma; 37.9% with SW-620 colon; 42% in the assay on MCF7 breast; 7.67% (active) in the assay with HCT-116 colon. Further, the growth was 104% with HCC-2998 colon and 65% in the assay on KM12 colon.
Turning to `Cc1ccc(S(=O)(=O)OC[C@@]2(C)CC[C@]3(C)CC[C@]4(C)C(=CC[C@@H]5[C@@]6(C)CCCNC(C)(C)[C@@H]6CC[C@]54C)[C@@H]3C2)cc1`, the growth with T-47D breast was -82.8% (active); with BT-549 breast it was 76.5%; in the assay on MDA-MB-435 melanoma it was -89.9% (active); in the assay on SW-620 colon, -81.9% (active); in the assay on MCF7 breast, -61.6% (active); with HCT-116 colon, -80.6% (active). Also, the growth is -92.3% (active) in the assay on HCC-2998 colon and -91.7% (active) in the assay on KM12 colon.
